Experimental data: PubChem BioAssay (Tox21)
Unmarked numbers belong to inactive results. Entries that show only a call come without a potency. The source made the active and inactive calls. Unless noted, the call rests on the fitted dose curve; in most records, active means well fitted curve in the direction sought with a large enough effect in the repeat runs; inconclusive means weak or mixed curves; inactive means no such curve, though single readings can be large; an effect the other way counts as inactive or inconclusive.

Key:
[1] = qHTS assay to identify small molecule antagonists of the thyroid receptor (TR) signaling pathway - cell viability counter screen (AID 743064); further: nearly all actives have a fitted effect of over 50% in size; further: potency means the concentration at half of the fitted maximal effect
Summary of the method: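 CellTiter-Fluor readout, 30 min at 37 °C/5% CO2, following 23.5 h incubation of GH3.TRE-Luc cells with test compound and 1 nM T3 (final).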

[2] = tested on: thyroid hormone receptor (rat, GH3 cells); test: qHTS assay to identify small molecule agonists of the thyroid receptor (TR) signaling pathway (AID 743066; calls by dose curve; further: potency means the concentration at half of the fitted maximal effect)
[3] = qHTS assay to identify small molecule antagonists of the estrogen receptor alpha (ER-alpha) signaling pathway - cell viability counter screen (AID 743074; calls by dose curve;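 further: HEK293 cells carrying ER-alpha-UAS-bla reporter stimulated with 17beta-estradiol; nearly all actives have a fitted effect of over 45% in size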)
[4] = target: Estrogen receptor (Homo sapiens) (UniProt P03372); test: qHTS assay to identify small molecule agonists of the estrogen receptor alpha (ER-alpha) signaling pathway (AID 743075; calls by dose curve;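 further: HEK293 GripTite cells with ER-alpha and UAS-driven beta-lactamase reporter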; further: potency means the concentration at half of the fitted maximal effect)
[5] = qHTS assay to identify small molecule antagonists of the estrogen receptor alpha (ER-alpha) signaling pathway using the BG1 cell line (AID 743080; calls by dose curve;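 further: BG1 cells stimulated with 17beta-estradiol alongside compound; nearly all actives have a fitted effect of over 25% in size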; further: potency means the concentration at half of the fitted maximal effect)
Summary of the method: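 BG1-Luc-4E2 cells (endogenous full-length ER-alpha, 4xERE luciferase) hormone-starved 5 days in charcoal-stripped FBS, plated 4,000/well for 24 h, then compound plus 17beta-estradiol for 21.5 h at 37 C; ONE-Glo luminescence read.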

[6] = qHTS assay to identify small molecule antagonists of the estrogen receptor alpha (ER-alpha) signaling pathway using the BG1 cell line - cell viability counter screen (AID 743081);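 further: compound given together with 17beta-estradiol as the ER stimulus; nearly all actives have a fitted effect of over 45% in size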; further: potency means the concentration at half of the fitted maximal effect
[7] = qHTS assay to identify aromatase inhibitors - cell viability counter screen (AID 743084);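 further: cells stimulated with testosterone during compound exposure; nearly all actives have a fitted effect of over 55% in size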; further: potency means the concentration at half of the fitted maximal effect
[8] = target: Aryl hydrocarbon receptor (Homo sapiens) (UniProt P35869); test: qHTS assay to identify small molecule that activate the aryl hydrocarbon receptor (AhR) signaling pathway (AID 743085); further: nearly all actives have a fitted effect of over 15% in size; further: potency means the concentration at half of the fitted maximal effect;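 on activation: HG2L7.5c1 human HepG2 liver cells with stably integrated DRE-driven firefly reporter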
Summary of the method: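 Stably transfected human liver carcinoma cells (HG2L7.5c1; 20 DRE-firefly luciferase) were incubated 5 h, dosed, and kept 24 h at 37C. Agonism was scored from increased luciferase luminescence.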

[9] = qHTS assay to identify small molecule that activate the aryl hydrocarbon receptor (AhR) signaling pathway - cell viability counter screen (AID 743086); further: nearly all actives have a fitted effect of over 45% in size; further: potency means the concentration at half of the fitted maximal effect
Summary of the method: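 HepG2-AhR-luc (HG2L7.5c1) cells, 4000/well, treated 24 h at 37 C with compound; viability measured as CellTiter-Fluor fluorescence after 30 min in the same wells as the luciferase read.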

[10] = qHTS assay to identify small molecule phospholipidosis (PLD) inducers (AID 1259344; active means well fitted curve in the direction sought with a large enough effect; inconclusive means small, poorly fitted or top-dose-only effect, or another doubt; inactive means no such curve, though single readings can be large; an effect the other way counts as inactive or inconclusive)
Summary of the method: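 Quantitative HTS in HepG2: compound plus LipidTOX Red dye for 24 h, paraformaldehyde fixation with Hoechst 33342, widefield high-content imaging; amiodarone as positive and DMSO as negative control.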

[11] = target: Nuclear receptor subfamily 1 group I member 2 (Rattus norvegicus) (UniProt Q9R1A7); test: Rat pregnane X receptor (rPXR) activation by small molecules, qHTS assay (AID 1346983); conditions: rPXR luciferase reporter cells, One-Glo luminescence, 24 h; max activation: active compounds read high; further: nearly all actives have a fitted effect of over 20% in size; further: potency means the concentration at half of the fitted maximal effect
Summary of the method: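 Cell-based rPXR activation assay: rPXR cells, 2,000 per well, rested 5hr at 37 C, then exposed to compounds in DMSO for 24 hr at 37 C. Luciferase activity read by One-Glo luminescence after 30 min at room temperature.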

[12] = target: Nuclear receptor subfamily 1 group I member 2 (Homo sapiens) (UniProt O75469); test: CYP3A4 induction through human pregnane X receptor (PXR) by small molecules, qHTS assay (AID 1346984); further: nearly all actives have a fitted effect of over 40% in size
Summary of the method: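 DPX-2 HepG2 cells carrying a PXR response element and CYP3A4-promoter luciferase construct, treated with compounds 24 hr at 37C. Then P450-Glo CYP3A4 Luciferin-IPA substrate (3uM final) for 3 hr at 37C, One-Glo added, luminescence read.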

[13] = target: Nuclear receptor subfamily 1 group I member 2 (Homo sapiens) (UniProt O75469); test: Human pregnane X receptor (PXR) activation by small molecules, qHTS assay (AID 1346985); further: nearly all actives have a fitted effect of over 40% in size
Summary of the method: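 DPX-2 cells (HepG2 co-transfected with a PXR response element and a CYP3A4-promoter luciferase construct) were seeded at 2,000 per well, rested 5 hr at 37C, then exposed to DMSO-dissolved compounds for 24 hr. Activation was read as luciferase luminescence.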

[14] = qHTS assay to identify small molecule antagonists of the thyroid receptor (TR) signaling pathway (AID 743065); further: nearly all actives have a fitted effect of over 55% in size; further: potency means the concentration at half of the fitted maximal effect
Summary of the method: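 GH3.TRE-Luc rat pituitary cells (two TREs driving luciferase) were dosed with compound, then stimulated with 1 nM T3 (final) for 23.5 h at 37 C. ONE-Glo luminescence was the read-out, with CellTiter-Fluor fluorescence as the cytotoxicity counter-screen.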

[15] = target: Estrogen receptor (Homo sapiens) (UniProt P03372); test: qHTS assay to identify small molecule antagonists of the estrogen receptor alpha (ER-alpha) signaling pathway (AID 743069; active means well fitted curve in the direction sought with a large enough effect in the signal ratio in the repeat runs, not every such curve was filed as active; inconclusive means weak or mixed curves, or effect the other way; inactive means no such curve, though single readings can be large or run the other way; the % refers to the signal ratio)
Summary of the method: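 Reporter cells (ER-alpha-bla, HEK293 background) are conditioned overnight in stripped-serum medium (2% charcoal-stripped FBS). Compound and 17beta-estradiol exposure runs 18 hr at 37C, 5% CO2.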

Aromatase (Homo sapiens) = Aromatase (Homo sapiens) (UniProt P11511); test: qHTS assay to identify aromatase inhibitors (AID 743083); further: nearly all actives have a fitted effect of over 55% in size; further: potency means the concentration at half of the fitted maximal effect
[16] = target: Estrogen receptor (Homo sapiens) (UniProt P03372); test: qHTS assay to identify small molecule agonists of the estrogen receptor alpha (ER-alpha) signaling pathway using the BG1 cell line (AID 743079); conditions: BG1Luc4E2 cells, ERE-luciferase agonist, 22 h; activation: at 70.3 µM (top of the series); further: nearly all actives have a fitted effect of over 20% in size
[17] = target: Peroxisome proliferator-activated receptor gamma (Homo sapiens) (UniProt P37231); test: qHTS assay to identify small molecule agonists of the peroxisome proliferator-activated receptor gamma (PPARg) signaling pathway (AID 743094; active means well fitted activation curve with a large enough effect in the signal ratio in the repeat runs, not every such curve was filed as active; inconclusive means weak or mixed curves, or effect the other way; inactive means no such curve, though single readings can be large or run the other way; the % refers to the signal ratio)
Summary of the method: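 GeneBLAzer PPARg UAS-bla HEK293H cells were plated, rested 5 h, then exposed to compounds for 17 h at 37C. Beta-lactamase activity was read by LiveBLAzer B/G FRET substrate fluorescence after 1 h at room temperature.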

Estrogen receptor (Homo sapiens), sequence (P03372 whole entry, looked up): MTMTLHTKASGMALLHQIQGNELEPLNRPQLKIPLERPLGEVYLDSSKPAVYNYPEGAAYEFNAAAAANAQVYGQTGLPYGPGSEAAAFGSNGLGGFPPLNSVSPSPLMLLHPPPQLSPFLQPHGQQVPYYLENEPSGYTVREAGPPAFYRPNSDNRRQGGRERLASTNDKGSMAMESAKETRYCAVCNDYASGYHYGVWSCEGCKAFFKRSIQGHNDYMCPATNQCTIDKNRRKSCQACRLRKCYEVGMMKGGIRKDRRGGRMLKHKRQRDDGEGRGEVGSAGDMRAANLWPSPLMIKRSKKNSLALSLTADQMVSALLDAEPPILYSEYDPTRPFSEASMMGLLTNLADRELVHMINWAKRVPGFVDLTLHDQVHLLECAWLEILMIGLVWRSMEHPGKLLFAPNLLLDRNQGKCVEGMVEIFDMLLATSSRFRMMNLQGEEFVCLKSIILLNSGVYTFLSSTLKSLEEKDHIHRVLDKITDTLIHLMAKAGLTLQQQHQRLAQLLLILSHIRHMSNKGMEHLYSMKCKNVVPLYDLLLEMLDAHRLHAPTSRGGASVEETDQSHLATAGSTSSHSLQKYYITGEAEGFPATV
Nuclear receptor subfamily 1 group I member 2 (Rattus norvegicus), sequence (Q9R1A7 whole entry, looked up): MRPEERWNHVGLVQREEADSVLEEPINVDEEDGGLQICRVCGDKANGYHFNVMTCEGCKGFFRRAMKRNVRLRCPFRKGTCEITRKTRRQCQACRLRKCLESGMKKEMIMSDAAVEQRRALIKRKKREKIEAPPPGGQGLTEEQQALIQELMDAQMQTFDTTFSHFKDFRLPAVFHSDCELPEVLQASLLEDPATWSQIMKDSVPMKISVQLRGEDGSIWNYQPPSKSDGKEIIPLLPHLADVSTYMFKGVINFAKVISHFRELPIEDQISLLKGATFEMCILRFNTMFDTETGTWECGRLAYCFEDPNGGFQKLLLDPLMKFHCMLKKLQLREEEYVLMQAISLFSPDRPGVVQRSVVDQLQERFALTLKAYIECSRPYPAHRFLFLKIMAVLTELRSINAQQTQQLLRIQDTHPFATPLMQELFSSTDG
Aryl hydrocarbon receptor (Homo sapiens), sequence (P35869 whole entry, looked up): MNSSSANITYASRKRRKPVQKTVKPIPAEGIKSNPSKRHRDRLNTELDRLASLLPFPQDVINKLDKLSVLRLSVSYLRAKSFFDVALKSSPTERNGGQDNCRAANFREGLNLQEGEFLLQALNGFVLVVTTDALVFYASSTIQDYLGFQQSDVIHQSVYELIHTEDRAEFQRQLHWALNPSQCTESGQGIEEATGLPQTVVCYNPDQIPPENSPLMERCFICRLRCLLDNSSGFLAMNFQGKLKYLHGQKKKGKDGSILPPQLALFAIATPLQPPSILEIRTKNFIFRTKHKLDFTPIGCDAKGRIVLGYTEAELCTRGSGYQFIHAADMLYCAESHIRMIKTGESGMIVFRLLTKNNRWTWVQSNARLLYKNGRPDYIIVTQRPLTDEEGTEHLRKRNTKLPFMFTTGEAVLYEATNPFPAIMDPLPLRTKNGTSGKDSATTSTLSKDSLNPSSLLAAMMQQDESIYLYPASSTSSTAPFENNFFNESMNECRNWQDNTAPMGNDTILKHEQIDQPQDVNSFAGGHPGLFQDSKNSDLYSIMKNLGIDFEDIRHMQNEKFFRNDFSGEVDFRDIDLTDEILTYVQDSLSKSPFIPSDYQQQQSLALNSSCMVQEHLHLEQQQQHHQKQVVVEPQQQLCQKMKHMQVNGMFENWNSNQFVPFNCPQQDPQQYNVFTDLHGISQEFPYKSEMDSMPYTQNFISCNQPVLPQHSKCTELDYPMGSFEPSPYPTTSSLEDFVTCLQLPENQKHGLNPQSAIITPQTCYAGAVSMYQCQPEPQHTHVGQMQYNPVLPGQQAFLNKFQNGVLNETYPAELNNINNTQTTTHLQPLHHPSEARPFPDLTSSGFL
Aromatase (Homo sapiens), sequence (P11511 whole entry, looked up): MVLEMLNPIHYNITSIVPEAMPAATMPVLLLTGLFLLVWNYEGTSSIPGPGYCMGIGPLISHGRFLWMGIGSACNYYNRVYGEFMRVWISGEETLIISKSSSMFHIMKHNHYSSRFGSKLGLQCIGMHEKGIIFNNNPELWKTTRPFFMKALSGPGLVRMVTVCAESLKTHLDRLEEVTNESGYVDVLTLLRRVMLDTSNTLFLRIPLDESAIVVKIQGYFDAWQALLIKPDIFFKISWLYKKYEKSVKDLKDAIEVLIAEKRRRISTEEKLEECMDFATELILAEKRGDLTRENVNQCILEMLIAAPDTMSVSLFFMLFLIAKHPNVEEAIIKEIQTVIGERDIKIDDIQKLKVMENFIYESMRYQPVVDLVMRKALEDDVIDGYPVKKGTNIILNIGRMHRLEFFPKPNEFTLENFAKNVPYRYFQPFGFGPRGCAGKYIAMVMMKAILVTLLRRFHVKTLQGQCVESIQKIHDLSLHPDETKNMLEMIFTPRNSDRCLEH
Peroxisome proliferator-activated receptor gamma (Homo sapiens), sequence (P37231 whole entry, looked up): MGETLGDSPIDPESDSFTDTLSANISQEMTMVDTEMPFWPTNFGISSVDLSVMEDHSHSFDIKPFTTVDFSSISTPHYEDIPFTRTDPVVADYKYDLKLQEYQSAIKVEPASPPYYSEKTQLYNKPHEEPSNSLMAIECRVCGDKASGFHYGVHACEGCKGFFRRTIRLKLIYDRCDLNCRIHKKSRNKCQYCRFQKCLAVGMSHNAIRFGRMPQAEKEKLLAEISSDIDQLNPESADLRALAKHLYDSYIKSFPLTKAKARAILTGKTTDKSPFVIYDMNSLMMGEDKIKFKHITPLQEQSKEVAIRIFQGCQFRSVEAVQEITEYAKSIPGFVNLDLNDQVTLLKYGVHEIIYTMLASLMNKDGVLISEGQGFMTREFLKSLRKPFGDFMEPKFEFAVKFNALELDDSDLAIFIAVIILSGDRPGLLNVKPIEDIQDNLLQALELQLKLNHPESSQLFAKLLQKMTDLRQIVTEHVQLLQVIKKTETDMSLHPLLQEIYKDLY

Q: Which Potency [1] does the source give for `COc1cc(C)c(/C=C/C(C)=C/C=C/C(C)=C/C(=O)O)c(C)c1C` here?
A: The Potency was “inactive”.

Q: And the Potency [2]?
A: Its Potency is 5.96 µM (active).

Q: And the Potency [3]?
A: The Potency was “inactive”.

Q: What about the Potency [4] of the same compound?
A: The Potency was 4.25 µM [inconclusive] (active).

Q: And the Potency [5]?
A: The Potency was 0.473 µM (active).

Q: What about the Potency [6] of the same compound?
A: Its Potency is “inactive”.

Q: What about the Potency [7] of the same compound?
A: The Potency was “inactive”.

Q: What about the Potency [8] of the same compound?
A: The Potency was “inactive”.

Q: And the Potency [9]?
A: Its Potency is “inactive”.

Q: And the Potency [10]?
A: Its Potency is “inactive”.

Q: What about the max activation [11] of the same compound?
A: Its max activation is -4.44%.

Q: What about the Potency [12] of the same compound?
A: Its Potency is “inactive”.

Q: What about the Potency [13] of the same compound?
A: The Potency was “inactive”.

Q: With `Clc1cc(Cl)c(OCC#CI)cc1Cl` as the compound, how does the Potency [1] read?
A: Its Potency is 7.5 µM (active).

Q: What about the Potency [14] of the same compound?
A: Its Potency is 6.68 µM (active).

Q: What about the Potency [15] of the same compound?
A: Its Potency is “inactive”.

Q: And the Potency [3]?
A: Its Potency is “inactive”.

Q: And the Potency [4]?
A: Its Potency is “inactive”.

Q: What about the Potency [5] of the same compound?
A: The Potency was 33.5 µM (active).

Q: And the Potency [6]?
A: Its Potency is “inactive”.

Q: What about the Potency (Aromatase (Homo sapiens)) of the same compound?
A: The Potency was 16.8 µM (active).

Q: What about the Potency [7] of the same compound?
A: The Potency was 21.1 µM (active).

Q: What about the Potency [8] of the same compound?
A: The Potency was “inactive”.

Q: What about the Potency [9] of the same compound?
A: The Potency was 26.6 µM (active).

Q: What about the Potency [10] of the same compound?
A: The Potency was “inactive”.

Q: And the max activation [11]?
A: The max activation was -1.32%.

Q: And the Potency [12]?
A: The Potency was “inactive”.

Q: And the Potency [13]?
A: The Potency was “inactive”.

Q: Which Potency [1] does the source give for `CNC(=O)[C@H](Cc1c[nH]c2ccccc12)NC(=O)[C@@H](CC(=O)NO)CC(C)C` here?
A: The Potency was 1.68 µM (active).

Q: And the Potency [14]?
A: The Potency was “inactive”.

Q: And the Potency [2]?
A: Its Potency is “inactive”.

Q: What about the Potency [3] of the same compound?
A: Its Potency is “inactive”.

Q: What about the Potency [6] of the same compound?
A: Its Potency is 2.66 µM (active).

Q: What about the Potency [9] of the same compound?
A: Its Potency is 0.596 µM (active).

Q: And the Potency [10]?
A: The Potency was “inactive”.

Q: What about the max activation [11] of the same compound?
A: Its max activation is 15%.

Q: And the Potency [12]?
A: Its Potency is “inactive”.

Q: What about the Potency [13] of the same compound?
A: The Potency was “inactive”.

Q: With `N#CC(c1ccc(Cl)cc1)c1c(Cl)cc(-n2ncc(=O)[nH]c2=O)cc1Cl` (stereo unspecified) as the compound, how does the Potency [14] read?
A: Its Potency is 3.76 µM (active).

Q: And the Potency [4]?
A: Its Potency is “inactive”.

Q: What about the Potency [16] of the same compound?
A: Its Potency is “inactive”.

Q: And the Potency [6]?
A: Its Potency is “inactive”.

Q: And the Potency (Aromatase (Homo sapiens))?
A: Its Potency is “inactive”.

Q: And the Potency [7]?
A: Its Potency is “inactive”.

Q: What about the Potency [9] of the same compound?
A: Its Potency is “inactive”.

Q: And the Potency [10]?
A: The Potency was “inactive”.

Q: And the max activation [11]?
A: The max activation was 12.6%.

Q: And the Potency [12]?
A: Its Potency is “inactive”.

Q: What about the Potency [13] of the same compound?
A: Its Potency is “inactive”.

Q: For `CCCOc1cc(N)ccc1C(=O)OCCN(CC)CC`, which Potency [14] is on record?
A: The Potency was “inactive”.

Q: And the Potency [2]?
A: The Potency was “inactive”.

Q: And the Potency [15]?
A: Its Potency is “inactive”.

Q: What about the Potency [3] of the same compound?
A: Its Potency is “inactive”.

Q: What about the Potency [4] of the same compound?
A: The Potency was “inactive”.

Q: What about the Potency [16] of the same compound?
A: The Potency was “inactive”.

Q: And the Potency [5]?
A: The Potency was “inactive”.

Q: What about the Potency (Aromatase (Homo sapiens)) of the same compound?
A: Its Potency is “inactive”.

Q: What about the Potency [7] of the same compound?
A: The Potency was “inactive”.

Q: What about the Potency [8] of the same compound?
A: Its Potency is “inactive”.

Q: And the Potency [9]?
A: The Potency was “inactive”.

Q: And the Potency [17]?
A: The Potency was “inactive”.

Q: And the Potency [10]?
A: Its Potency is “inactive”.

Q: What about the max activation [11] of the same compound?
A: The max activation was 2.87%.

Q: And the Potency [12]?
A: The Potency was “inactive”.

Q: And the Potency [13]?
A: Its Potency is “inactive”.

Q: Which results are given for `CCOc1ccc(N=Nc2ccc(N)cc2N)cc1`?
A: Potency [14]: 10.6 µM (active); Potency [2]: inactive; Potency [3]: inactive; Potency (Aromatase (Homo sapiens)): inactive; Potency [7]: 21.1 µM (active); Potency [8]: 0.944 µM (active); Potency [17]: inactive; Potency [10]: inactive; Potency [11]: 3.16 µM (active); Potency [12]: inactive; Potency [13]: inactive
